# Paper PMC5540273 (PLoS ONE, 2017)
# How the values were obtained:
# [1] = system: RIOK3
# [2] = system: PRKX
# [3] = system: RAF1
# [4] = system: PLK4
# [5] = system: PRKD2
# [6] = system: PRKD3
# [7] = system: PRKD1
# [8] = system: T1, PKAC-alpha
# T1 construct: gene PRKACA
# [9] = system: RIOK1
# [10] = system: RIOK2
# [11] = system: ROCK1
# [12] = system: RIPK2
# [13] = system: PLK1
# [14] = system: PLK2
# [15] = system: PLK3
# [16] = system: PRKCI
# [17] = system: PKN1
# [18] = system: T2, PYK2
# T2 construct: gene PTK2B
# [19] = system: RIPK1
# [20] = system: RIPK4
# 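Note: kd values determined as follow-up on hits from a single-replicate KINOMEscan panel screen.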
compound,measurement,setting,value
Cc1ccc(C(=O)Nc2ccc(Nc3ccnc4cc(-c5ccccn5)ccc34)cc2O)cc1.Cl [GW440146],Kd,[1],> 10000 nM
Cc1ccc(NC(=O)Nc2cccc(Cl)c2)cc1-c1ccc(C(=O)Nc2ccncc2)cc1 [GSK1398468],Kd,[2],7400 nM
same,Kd,[3],180 nM
Nc1ncnc2[nH]c(-c3ccccc3)nc12 [AH5015],Kd,[4],> 10000 nM
COC(=O)c1c(-c2ccccc2)c2cc(C(=O)O)ccc2c(=O)n1Cc1ccccc1,Kd,[3],170 nM
Cl.O=C(Nc1cccc(-c2nn3ncccc3c2-c2ccnc(Nc3cccnc3)n2)c1)c1c(F)cccc1F [GSK312879],Kd,[3],430 nM
COc1cccc(-c2cc(-c3c[nH]nc3-c3ccccn3)ccn2)c1 [GW680338],Kd,[1],9600 nM
COc1ccccc1CNC(=O)c1cc(C(=O)c2ccccc2C)c[nH]1 [GSK364507],Kd,[4],> 10000 nM
Cc1cccc(-c2nc(C)cc(Nc3ccncc3)n2)n1 [GSK257997],Kd,[5],1100 nM
same,Kd,[6],1000 nM
same,Kd,[3],> 10000 nM
Cc1cccc(-c2nc(Nc3ccc4[nH]ncc4c3)c3ccccc3n2)n1 [GW857175],Kd,[7],19 nM
same,Kd,[5],15 nM
same,Kd,[6],11 nM
CC(=O)Nc1nc2cnc(Nc3cc(NC(=O)c4cccc(CCC#N)c4)ccc3C)nc2s1,Kd,[3],> 10000 nM
Cc1cccc(-c2cc(Nc3ccncc3)c3ccccc3n2)n1 [GSK223675],Kd,[7],100 nM
same,Kd,[5],300 nM
same,Kd,[6],210 nM
O=S(=O)(c1ccc(-c2ccnc3[nH]ccc23)cc1)N1CCCC1 [GSK846226],Kd,[8],260 nM
same,Kd,[9],610 nM
same,Kd,[10],960 nM
same,Kd,[1],540 nM
same,Kd,[11],330 nM
CCn1c(-c2ccccn2)nc2cnccc21 [SB-736398],Kd,[8],> 10000 nM
same,Kd,[2],> 10000 nM
CC1=C(C(=O)Nc2cc3cn[nH]c3cc2F)C(c2ccc(C(F)(F)F)cc2)CC(=O)N1 (stereo not drawn) [GSK429286],Kd,[2],350 nM
same,Kd,[11],2.7 nM
CSc1nn2c(=O)cc(N3CCOCC3)nc2n1Cc1cccc(C(F)(F)F)c1C [GSK2363608],Kd,[11],46 nM
CCCc1ccc(S(=O)(=O)NC2CCN(c3ccnc(Nc4ccc(F)cc4)n3)C2)cc1 (stereo not drawn) [GSK1379715],Kd,[8],> 10000 nM
COC(=O)c1c(-c2ccccc2)c2cc(OC)ccc2c(=O)n1Cc1ccccc1,Kd,[3],390 nM
Cc1cccc(-c2nc(Nc3cccc(C(N)=O)c3)c3ccccc3n2)n1 [GW876019],Kd,[6],820 nM
Cn1cncc1-c1ccc2ncnc(Nc3ccc(OCc4ccccc4)cc3)c2c1 [GW320571],Kd,[12],91 nM
COc1cc2ncn(-c3cc(OCC4CCCO4)c(C(N)=O)s3)c2cc1OC (stereo not drawn) [GSK204607],Kd,[13],13 nM
same,Kd,[14],4.4 nM
same,Kd,[15],40 nM
same,Kd,[16],> 10000 nM
same,Kd,[1],670 nM
COc1ccc2nc(-c3cccc(C)n3)nc(Nc3ccncc3)c2c1 [GSK204919],Kd,[7],51 nM
same,Kd,[5],34 nM
same,Kd,[6],490 nM
CN1C(=O)C(Nc2ccc(Cl)c(C(=O)O)c2)=C(c2ccc(Cl)cc2)C1=O [SB-404290],Kd,[17],> 10000 nM
Cc1ccc(NC(=O)Nc2cc(C(C)(C)C)nn2-c2ccccc2)cc1 [GSK1014915],Kd,[3],270 nM
COc1ccc(Nc2nccc(NCCNC(=O)Nc3ccccc3F)n2)cc1 [GSK1379901],Kd,[5],> 10000 nM
Cc1cccc(-c2nc(Nc3ccncc3)c3ccccc3n2)n1 [GW855857],Kd,[7],9.7 nM
same,Kd,[5],17 nM
CC(C)(C)c1ccc(C(=O)Nc2cn3cc(Cl)ccc3n2)cc1,Kd,[16],> 10000 nM
same,Kd,[18],> 10000 nM
Cc1nnc(-c2ccc3occ(-c4ccc(S(C)=O)cc4)c3c2)[nH]1 (stereo not drawn),Kd,[19],> 10000 nM
Cl.NC(=O)c1cccc(Nc2nccc(Nc3ccc(Oc4cccc(Cl)c4)c(Cl)c3)n2)c1 [GW659008],Kd,[12],44 nM
COc1cc2ncnc(Nc3ccc4nc(-c5ccccc5)[nH]c4c3)c2cc1OC.Cl [GW282450],Kd,[4],1600 nM
CN(C)CCN(C)C(=O)c1cc(-c2ccncc2)c(-c2ccc(Cl)c(O)c2)o1.Cl.Cl [SB-710397],Kd,[3],650 nM
Cc1cccc(-c2nc(-c3ccc(S(C)(=O)=O)cc3)sc2-c2ccnc(NCCc3ccccc3)c2)c1,Kd,[3],150 nM
Cc1cc(-c2ccc3c(c2)CC[C@@H](N[C@@H](C)c2ccccc2)C3)cnc1N.Cl [GW412617],Kd,[10],650 nM
Clc1cc(Cl)cc(Nc2ccnc(Nc3cc(Cl)cc(Cl)c3)n2)c1 [GSK175726],Kd,[10],150 nM
Cc1cc(N2Cc3ccccc3C2)nc(Nc2ccc(S(=O)(=O)N3CCOCC3)cc2)n1.Cl [GSK1669917],Kd,[20],> 10000 nM
CS(=O)(=O)c1ccc(-c2nc3n(c2-c2ccncc2)CCC3)cc1 [SKF-105942],Kd,[20],> 10000 nM
Fc1cc(Cl)ccc1Nc1ccnc2cc(-c3ccc(CN4CCCCC4)o3)ccc12 [GW560116],Kd,[8],> 10000 nM
